Among all 310,000 compounds or so, about 14,000 (4.5%) showed an effect of 50% or more. The effect is printed as a negative number. The sample as a whole holds a higher share of strong results than the screen did.
Molecular target: human ether-à-go-go-related gene (hERG) potassium channel (human, UniProt Q12809)
Assay: primary screen, population patch clamp on CHO cells stably expressing hERG; higher = less effect of the substance
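Note: peak tail current of the secondary pulse compared with the same well before compound.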

Sequence of human ether-à-go-go-related gene (hERG) potassium channel (Q12809 whole entry, looked up): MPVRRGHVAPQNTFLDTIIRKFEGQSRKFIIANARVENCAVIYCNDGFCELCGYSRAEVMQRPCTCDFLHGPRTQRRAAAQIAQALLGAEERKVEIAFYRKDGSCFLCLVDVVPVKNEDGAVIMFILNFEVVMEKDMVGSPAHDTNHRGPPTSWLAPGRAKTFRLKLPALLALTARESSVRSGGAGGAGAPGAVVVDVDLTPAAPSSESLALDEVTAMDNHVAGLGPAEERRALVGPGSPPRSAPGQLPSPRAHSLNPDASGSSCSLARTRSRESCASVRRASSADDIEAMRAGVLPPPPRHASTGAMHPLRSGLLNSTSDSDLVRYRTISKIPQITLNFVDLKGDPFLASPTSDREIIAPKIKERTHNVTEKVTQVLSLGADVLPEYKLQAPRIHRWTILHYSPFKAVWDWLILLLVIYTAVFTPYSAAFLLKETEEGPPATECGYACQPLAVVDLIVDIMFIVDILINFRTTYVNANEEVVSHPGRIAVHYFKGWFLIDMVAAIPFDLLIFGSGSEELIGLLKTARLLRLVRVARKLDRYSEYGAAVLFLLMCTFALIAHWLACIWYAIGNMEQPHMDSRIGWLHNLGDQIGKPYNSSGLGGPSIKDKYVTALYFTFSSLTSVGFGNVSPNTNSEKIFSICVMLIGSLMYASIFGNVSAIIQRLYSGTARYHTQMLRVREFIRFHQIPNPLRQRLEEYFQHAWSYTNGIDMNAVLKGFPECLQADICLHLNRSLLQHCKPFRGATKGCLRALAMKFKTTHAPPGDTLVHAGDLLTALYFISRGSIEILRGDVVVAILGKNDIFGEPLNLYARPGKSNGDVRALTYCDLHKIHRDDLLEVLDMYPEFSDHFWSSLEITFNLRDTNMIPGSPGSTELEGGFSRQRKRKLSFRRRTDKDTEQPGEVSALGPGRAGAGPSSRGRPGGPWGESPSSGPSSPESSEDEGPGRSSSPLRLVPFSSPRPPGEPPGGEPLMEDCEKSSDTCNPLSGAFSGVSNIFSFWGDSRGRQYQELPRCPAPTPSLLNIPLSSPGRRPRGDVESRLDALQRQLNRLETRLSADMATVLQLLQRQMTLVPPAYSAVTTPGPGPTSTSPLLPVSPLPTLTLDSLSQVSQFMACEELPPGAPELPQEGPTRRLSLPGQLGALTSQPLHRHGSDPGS

Row | SMILES | hERG current change (%, negative = inhibition) at 10uM
1 | O=C1CC(c2ccccc2Cl)CC(O)=C1C=Nc1ccccc1 (stereo not drawn) | 0.512%
2 | C/C(=N\NC(=O)c1ccc(N(C)C)cc1)c1ccc(C)c(C)c1 | -14.5%
3 | COc1ccc(CN(CC2CCC(C(=O)O)CC2)C(=S)Nc2cc(C)cc(C)c2)cc1 (stereo not drawn) | 19.6%
4 | CCCN(CC1CC1)C(=S)Nc1ccc(C(C)=O)cc1 | 0.105%
5 | Cc1ccccc1C(=O)N1CCC(C(=O)Nc2nc3ccc(F)cc3s2)CC1 | -42.8%
6 | CN(C)C1(CNC(=O)C2CCN(S(=O)(=O)c3c(Cl)cccc3Cl)CC2)CCCCC1 | -67.5%
7 | CCOc1cc(CNCC2CCCN2CC)cc(Cl)c1OC.Cl (stereo not drawn) | -18%
8 | Cl.ClCCN1C2=NCCCN2c2ccccc21 | -26.4%
9 | CCOC(=O)[C@H]1[C@H]2COc3cc(OC)ccc3[C@@H]2N2C(=O)c3cc(OC)c(OC)cc3NC(=O)[C@@]12C | -2.44%
10 | O=C(Nc1cc(F)cc(F)c1)c1ccc(NCCc2ccccc2)c([N+](=O)[O-])c1 | 3.74%
11 | CCOC(=O)C1CCN(C(=O)c2ccc(OCC(=O)Nc3cccc(C(F)(F)F)c3)cc2)CC1 | -55.5%
12 | Cc1cc(O)c(C=Nc2ccc(N3CCOCC3)cc2)c(C)c1Cl | 18.5%
13 | CN(CC(=O)Nc1ccc(C#N)cc1)Cc1ccc(Cl)c(Cl)c1 | -60.8%
14 | COc1ccc(/C=N/NC(=O)CC(=O)NCc2cccnc2)c(OC)c1 | 4.71%
15 | COc1ccc(CNC(=O)Cc2cccs2)cc1 | 15%
16 | COc1cc2c(cc1OC)CN(CCC(C)c1ccc(Cl)cc1)CC2.O=C(O)/C=C\C(=O)O (stereo not drawn) | -72.1%
17 | Cc1ccc(C2=NOC(=O)/C2=C\c2ccc(C)o2)cc1 | 6.75%
18 | O=C(CSc1ccc2nnc(-c3cccnc3)n2n1)Nc1ccc(F)cc1F | -21.5%
19 | C=CCC(=O)NC1CCCc2c1cnn2-c1cc(F)cc(F)c1 (stereo not drawn) | -75.7%

Row | SMILES | hERG current change (%, negative = inhibition) at 10uM
20 | CCOC(=O)N1CCC(N(CCN(C)C)C(=S)Nc2ccccc2OCC)CC1 | -8.05%
21 | Nc1nc(-c2ccc3c(c2)CCC(=O)N3)cs1 | 16.5%
22 | CCN1CCN(C(=O)COc2ccc3c(c2)C(=O)CC2(CCN(C(C)=O)CC2)O3)CC1 | 20.5%
23 | Cc1ccc(C(=O)N2CCN(c3ccc(NC(=O)c4ccc(Br)o4)cc3)CC2)cc1 | -68.8%
24 | Clc1ccc(C(c2ccccc2)N2CCNCC2)cc1 (stereo not drawn) | -22.7%
25 | COc1cccc(CN2CCN(C(=O)Nc3ccc([N+](=O)[O-])cc3)CC2)c1 | -57.2%
26 | Cc1cccc2c(=O)c(C(=O)NCCc3ccccc3)c[nH]c12 | 21.9%
27 | CCCCOC(=O)n1c(SCC(=O)N(CC)CC)nc2ccccc21 | -34.7%
28 | Cc1cc(C)nc(NS(=O)(=O)c2ccc(N)cc2)n1 | 12%
29 | Cc1ccc(S(=O)(=O)N2CCCCC2)cc1NC(=O)c1ccc2c(=O)n3c(nc2c1)CCCCC3 | -64.1%
30 | Cn1cccc1Cc1nnc(SCC(=O)NC2CCCC2)n1-c1ccc(F)cc1 | -19%
31 | CCc1nc(CN2CCN(c3cc(C(F)(F)F)ccn3)CC2)c(C)[nH]1 | -45.2%
32 | C=CCn1c(COc2ccc(F)cc2)nnc1SCC(=O)N1CC(=O)Nc2ccccc21 | -33%
33 | CCCS(=O)(=O)N1CCCC(C(=O)N2CCC3(CC2)OCCO3)C1 (stereo not drawn) | 15.7%
34 | CCOc1ccc(N2CC(C(=O)Nc3nnc(Cc4ccccc4)s3)CC2=O)cc1 (stereo not drawn) | 4.73%
35 | Cc1cc(-c2ccc(C)c(S(=O)(=O)NCCCN3CCN(c4ccccc4)CC3)c2)on1 | -33.2%
36 | COc1cc(OC)cc(C(=O)NCCSc2c[nH]c3ccccc23)c1 | -17.1%
37 | COc1cc(NC(=S)NCc2cccnc2)c(OC)cc1Cl | -27.9%
38 | COc1ccccc1CCNC(=O)C(=O)NCC1OCCN1S(=O)(=O)c1ccc(Br)cc1 (stereo not drawn) | -25.6%

Row | SMILES | hERG current change (%, negative = inhibition) at 10uM
39 | COc1ccc2ccc(O)c(CN3CCN(S(=O)(=O)c4cc([N+](=O)[O-])ccc4C)CC3)c2c1 | -4.29%
40 | COc1ccc(Cl)cc1C(=O)NCC(c1ccco1)N1CCCC1 (stereo not drawn) | -44.5%
41 | COCCNC(=O)C1CCN(Cc2cccc(OCc3ccccc3)c2)CC1 | -12.2%
42 | Cc1ccc(C(=O)CSc2ccccn2)cc1 | -7.25%
43 | CN(C)CC1CCCCC1OC(=O)/C=C/c1ccccc1.Cl (stereo not drawn) | -33.2%
44 | CCCN1CCC(N2CCN(c3ccc([N+](=O)[O-])cc3)CC2)CC1 | -74.3%
45 | CCCCCOc1ccc(/C(C)=N/NC2=NCCN2)cc1 | -39.8%
46 | COc1ccc(C)cc1Nc1n[n+](-c2ccccc2)c(-c2ccc(SC)cc2)s1.[Cl-] | -1.4%
47 | COc1ccc(OC)c(Nc2c3ccccc3nc3ccccc23)c1 | -11%
48 | CCOC(=O)c1c(NC(=O)CSc2nnc(Cc3csc(N)n3)n2C)sc(C)c1C | -51.8%
49 | Cc1ccc(C)c(N(CC(=O)NN=C2CCCCCCC2)S(C)(=O)=O)c1 | -5.63%
50 | CCCCc1nc(Cl)c(C#N)c2c1CSC(C)(C)C2 | -13.1%
51 | N#Cc1ncccc1CCc1cccc(Cl)c1 | -11.1%
52 | COc1cccc(CN(CC(=O)NCC2CCCO2)C(=O)CCC(=O)Nc2cc(C)on2)c1 (stereo not drawn) | -0.822%
53 | Cc1ccc(-c2ccc(/C=N/c3ncn[nH]3)o2)cc1Cl | 11.6%
54 | Cc1ccc2c(c1)-c1ncc(C(=O)c3cc(Br)ccc3O)cc1CO2 | 15.7%
55 | S=c1[nH]nc(CSCc2ccccc2Cl)n1-c1ccccc1 | 0.868%
56 | COc1ccc(NC(=S)NN2C(C)CCCC2C)cc1 (stereo not drawn) | 16.6%
57 | CCNC(=O)OCC12CC3CC(CC(C3)C1)C2 | -5.85%

— paper PMC4336329 (PLoS ONE, 2015)
